The assay deals with Sam68 (KHDRBS1). The assay is described as follows: Sam68 small-molecule binders, primary screen, biochemical, small-molecule microarray, 635 nm fluorescence (AID 1125).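 Also: score merges 667 nm channel intensity with signal to noise over triplicate slides.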 Conditions: small-molecule microarray binding, higher = more signal.
For the compound `COCC(=C=CC[C@@H](O)c1ccccc1OCCO)C[C@@H](O)c1cc(Cl)cc(Cl)c1O`, the composite z-score was found to be 1.3.

Compound `COc1ccc(C(=O)Nc2ccc(CN3C(=O)[C@@]4(O[C@@H](CCO)[C@H]([Si](C)(C)c5ccc(OC)cc5)[C@H]4C)c4ccccc43)cc2)cc1` showed a composite z-score of 1.3.

In turn, `O=C1O[C@H](c2ccccc2)[C@H](c2ccccc2)N2[C@H]1[C@@H](C(=O)O)[C@]1(C(=O)Nc3ccc(C#CCCO)cc31)[C@H]2c1ccc(O)cc1` had a composite z-score of 0.0673.

`C=CC[C@@]1(C(N)=O)N=C(c2ccc(OCCCO)cc2)O[C@@H]1c1ccccc1CN=[N+]=[N-]` gave a composite z-score of 1.3.

Consider `COCCOC(=O)N1C(=O)[C@@]2(c3cc(C#CC4=CCCCC4)ccc31)[C@H](C(=O)N1CCc3cc(OC)c(OC)cc3C1)[C@H]1C(=O)O[C@H](c3ccccc3)[C@H](c3ccccc3)N1[C@@H]2c1ccc(OCCO)cc1`, for which the composite z-score is 1.29.

In turn, `COc1ccc(C(O)C2C=CC3C(=O)N(c4ccccc4)C(=O)C3N2Nc2ccccc2F)cc1OCc1ccccc1` (centres undefined) displayed a composite z-score of 1.31.

In the case of `C=C(COC)/C(=C/C[C@@H](OC(C)=O)c1ccc(CO)o1)c1cnc2ccccc2c1`, the composite z-score is 1.29.

In the case of `O=C1C[C@]2(c3ccc([N+](=O)[O-])cc3)C(=O)N(CCN3CCOCC3)c3cc(CO)ccc3[C@H]2N1C1CCCCC1`, the composite z-score is 0.197.

Consider `COC(=O)C=C(CC(O)c1cccc(Cl)c1)OC` (centres undefined), for which the composite z-score came out at 0.0579.

Consider `COc1cc2c(cc1OC)CN(C(=O)[C@@H]1[C@H]3C(=O)O[C@H](c4ccccc4)[C@H](c4ccccc4)N3[C@H](c3ccc(O)cc3)[C@@]13C(=O)Nc1ccc(C#CC4(O)CCCCCC4)cc13)CC2`, for which the composite z-score turned out to be 1.29.

The compound `[N-]=[N+]=NCc1ccccc1C[C@@]1(C(=O)NCC(O)CO)N=C(c2ccc(OCCCO)cc2)O[C@@H]1c1ccccc1N=[N+]=[N-]` (some centres undefined) came in with a composite z-score of 1.31.

In turn, `CCOC(=O)C[C@H]1[C@H](OC(=O)Cc2ccc3c(c2)OCO3)[C@@H](NC(=O)c2ccc(-c3ccccc3)cc2)c2cc(OCCCO)ccc2N1C(=O)c1ccc2ccccc2n1` displayed a composite z-score of 0.202.

`O=C(NCc1ccccc1)[C@@]1(Cc2ccccc2)N=C(c2ccc(OCCCO)cc2)O[C@H]1c1ccccc1` returned a composite z-score of 1.31.

The compound `O=C1NC(=O)C2C1C=CC(C(O)c1ccccc1)N2Nc1ccc(Cl)cc1Cl` (centres undefined) showed a composite z-score of 1.33.

`CN(C)CCCNC(=O)[C@@]1(c2ccc([N+](=O)[O-])cc2)CC(=O)N(C2CCCCC2)[C@@H]1c1ccc(CO)cc1` displayed a composite z-score of 0.819.

Compound `COC(=O)[C@@]1(Cc2ccccc2)[C@H]2c3cc(C(=O)N4CCCC4)n(Cc4cccc5ccccc45)c3C[C@H]2CN1C(=O)c1ccccc1` yielded a composite z-score of 0.621.

`CC(C)(C)OC(=O)CC[C@@]1(C(N)=O)N=C(c2ccc(OCCCO)cc2)O[C@@H]1c1ccccc1`: the composite z-score came to 1.3.

Turning to `COc1cc2c(cc1O)C=[N+](Cc1cccc(OC(F)(F)F)c1)CC2`, the composite z-score is -0.933.

Compound `C=C(C)C1C(=C)CN([C@H](CO)c2ccccc2)C1=O` (some centres undefined) came in with a composite z-score of -0.245.

Consider `COCCCNC(=O)C1N=C(c2ccc(OCCCO)cc2)N(c2ccccc2)O1` (centres undefined), for which the composite z-score was 1.3.

In turn, `C=CC[C@@]1(C(=O)NCc2ccccc2)N=C(c2ccc(OCCCO)cc2)O[C@@H]1c1ccccc1N=[N+]=[N-]` came in with a composite z-score of 1.3.

`CCOc1cc(C(O)C2C=CC3C(=O)N(c4ccccc4)C(=O)C3N2Nc2ccccc2)ccc1O` (centres undefined) had a composite z-score of 0.381.

`O=C1O[C@H](c2ccccc2)[C@H](c2ccccc2)N2[C@H]1[C@@H](C(=O)NC[C@H](O)c1ccccc1)[C@]1(C(=O)Nc3ccccc31)[C@H]2c1ccc(OCCO)cc1` gave a composite z-score of 1.31.

In the case of `COc1ccc(C(O)C2C=CC3C(=O)N(C)C(=O)C3N2N2CCCCC2)c2ccccc12` (centres undefined), the composite z-score came out at 1.31.

`CN1C(=O)[C@]2(Cc3ccccc3)N=C(c3ccc(OCCCO)cc3)O[C@@H]2c2ccccc21` gave a composite z-score of 1.29.

In turn, `C=CCOC(=O)[C@H]1[C@@H]2C(=O)O[C@@H](c3ccccc3)[C@@H](c3ccccc3)N2[C@@H](c2ccc(OCCOC(=O)[C@@H]3C[C@@H]4C(=O)N[C@@H](CCCCN(C)C)C(=O)N4[C@@H]3c3ccc(O)cc3)cc2)[C@]12C(=O)Nc1ccc(I)cc12` gave a composite z-score of 1.3.

In the case of `CC(C)(C)OC(=O)CC[C@@]1(C(=O)NCC(O)CO)N=C(c2ccc(OCCCO)cc2)O[C@@H]1c1ccccc1N=[N+]=[N-]` (some centres undefined), the composite z-score is 1.16.

Compound `O=C1NCC(=O)N2[C@@H]1C[C@@H](C(=O)O)[C@H]2c1cccc(OCCO)c1` showed a composite z-score of 1.33.

Compound `CC(C)OC(=O)C=C1C[C@@H](c2ccccc2C(F)(F)F)O[C@@H](c2ccccc2C(F)(F)F)O1` returned a composite z-score of 0.609.

Source of the values: PubChem BioAssay.
